Laboratory results: PubChem BioAssay (NCATS)
Records with an inconclusive call do not appear. Activity calls are given as the source filed them. The call rests on the fitted dose curve; in most records, active means well fitted inhibition curve with a large enough effect; inconclusive means small, poorly fitted or top-dose-only effect; inactive means flat fitted curve, though single readings scatter.

Columns and labels:
Assay in all cases: qHTS profiling for inhibitors of Plasmodium falciparum proliferation (AID 504749); further: nearly all actives have a fitted effect of over 60% in size
Conditions in all cases: P. falciparum in erythrocytes, SYBR Green DNA, 72 h; series mostly up to 28.7 µM
PC26 = system: PC26
Method in brief: (§1)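 SYBR Green fluorescence (ex 485 nm, em 535 nm) reports parasite DNA after 72 h compound exposure of infected red cells at 0.3% parasitemia, 2.5% hematocrit; signal normalized to 0.29 uM artemisinin and vehicle wells.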

PC49 = system: PC49
Method in brief: as §1

SC27B = system: SC27B
Method in brief: as §1

TAB109 = system: TAB109
Method in brief: as §1

TAB113 = system: TAB113
Method in brief: as §1

TAB165 = system: TAB165
Method in brief: as §1

W2 = system: W2
Method in brief: as §1

Measured: Potency

CC(Cc1ccccc1)NC=O (centres undefined)
inactive: all assays above

Clc1ccc(C2(Cn3cncn3)OCCO2)c(Cl)c1
inactive: all assays above

S=C(S)N1CCNCC1
inactive: all assays above

O=C(CCl)c1ccc(Oc2ccc(C(=O)CCl)cc2)cc1
inactive: all assays above

CCCC(C)C1(CC)C(=O)NC(=O)NC1=O (centres undefined)
inactive: all assays above

CC(=O)OO
inactive: all assays above

O=P(O)(O)C(Cl)(Cl)P(=O)(O)O
inactive: all assays above

CC(=O)O[C@H]1CC[C@H]2[C@@H]3CCC4=CC(=O)CCC4=C3C=C[C@]12C
inactive: all assays above

C[C@]12CCC(=O)C[C@@H]1CC[C@@H]1[C@@H]2CC[C@]2(C)[C@@H](O)CC[C@@H]12
inactive: all assays above

NCC(O)c1cccc(O)c1 (centres undefined)
inactive: all assays above

CC(C)(O)C1C2OC(=O)C1C1(O)CC3OC34C(=O)OC2C14C (centres undefined)
inactive: all assays above

CCCCNCC(O)c1ccc(O)cc1 (centres undefined)
inactive: all assays above
